# Source: the supplement of paper PMC11006884
# The full data set covers some 6,500 targets. This sample favours those with a hit. About 2% of all pairs of compound and target were hits. Values without a mark were called inactive.
# Compound: COC(=O)C#Cc1ccccc1 [methyl 3-phenylpropiolate]
# Assay: log2 ratio of iodoacetamide-alkyne labeling of the cysteine site, DMSO over compound (competition); higher = stronger covalent engagement of the cysteine by the compound, active = 1 or more
# Conditions: 500 µM; treatment time 1 h; system: HEK293T cell lysate
# Summary of the method: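 Three replicates, each with duplicate channels, were prepared from HEK293T lysate (2 mg/mL) treated with vehicle or electrophile at 500 µM for 1 h at ambient temperature. Iodoacetamide alkyne was then applied for 1 h, and samples were clicked to sCIP-TMT reagents, pooled, trypsin-digested overnight at 37 °C, enriched on streptavidin, acid-eluted and analysed on Orbitrap Eclipse LC-MS/MS with FAIMS, with FragPipe quantification. The log2 competition ratio per cysteine is the mean control-channel divided by the mean compound-channel reporter intensity. Cysteines quantified in only one replicate were left out.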
# UniProt P22830, sequence (P22830 whole entry, looked up): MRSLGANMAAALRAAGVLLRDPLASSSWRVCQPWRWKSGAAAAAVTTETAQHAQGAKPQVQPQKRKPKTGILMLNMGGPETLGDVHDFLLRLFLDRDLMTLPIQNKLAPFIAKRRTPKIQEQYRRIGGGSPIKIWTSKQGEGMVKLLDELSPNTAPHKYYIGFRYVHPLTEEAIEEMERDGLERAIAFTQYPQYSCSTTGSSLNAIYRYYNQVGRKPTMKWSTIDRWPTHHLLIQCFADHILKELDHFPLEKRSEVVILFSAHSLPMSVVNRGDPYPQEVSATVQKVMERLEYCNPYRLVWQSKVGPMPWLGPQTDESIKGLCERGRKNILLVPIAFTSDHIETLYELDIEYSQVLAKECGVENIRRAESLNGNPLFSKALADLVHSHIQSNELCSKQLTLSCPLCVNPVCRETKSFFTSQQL
# UniProt P20810, sequence (P20810 whole entry, looked up): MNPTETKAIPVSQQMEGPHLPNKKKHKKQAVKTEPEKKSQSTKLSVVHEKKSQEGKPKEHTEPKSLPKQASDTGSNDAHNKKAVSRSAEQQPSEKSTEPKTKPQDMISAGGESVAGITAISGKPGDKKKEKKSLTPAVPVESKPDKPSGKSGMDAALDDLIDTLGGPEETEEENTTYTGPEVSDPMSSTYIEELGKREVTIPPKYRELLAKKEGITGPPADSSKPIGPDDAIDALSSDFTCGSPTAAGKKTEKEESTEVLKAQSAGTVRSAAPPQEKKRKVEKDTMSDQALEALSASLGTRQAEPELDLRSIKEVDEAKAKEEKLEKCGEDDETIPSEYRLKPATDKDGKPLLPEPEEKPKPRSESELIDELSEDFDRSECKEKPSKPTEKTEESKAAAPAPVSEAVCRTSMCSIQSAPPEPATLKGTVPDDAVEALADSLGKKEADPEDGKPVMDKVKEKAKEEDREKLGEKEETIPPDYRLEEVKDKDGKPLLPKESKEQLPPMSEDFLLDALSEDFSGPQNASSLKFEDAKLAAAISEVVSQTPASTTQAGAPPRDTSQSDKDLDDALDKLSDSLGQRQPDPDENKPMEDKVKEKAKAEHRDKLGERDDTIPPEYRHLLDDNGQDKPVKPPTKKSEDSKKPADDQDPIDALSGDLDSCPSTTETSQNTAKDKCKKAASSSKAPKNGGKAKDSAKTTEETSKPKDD
# UniProt P25205, sequence (P25205 whole entry, looked up): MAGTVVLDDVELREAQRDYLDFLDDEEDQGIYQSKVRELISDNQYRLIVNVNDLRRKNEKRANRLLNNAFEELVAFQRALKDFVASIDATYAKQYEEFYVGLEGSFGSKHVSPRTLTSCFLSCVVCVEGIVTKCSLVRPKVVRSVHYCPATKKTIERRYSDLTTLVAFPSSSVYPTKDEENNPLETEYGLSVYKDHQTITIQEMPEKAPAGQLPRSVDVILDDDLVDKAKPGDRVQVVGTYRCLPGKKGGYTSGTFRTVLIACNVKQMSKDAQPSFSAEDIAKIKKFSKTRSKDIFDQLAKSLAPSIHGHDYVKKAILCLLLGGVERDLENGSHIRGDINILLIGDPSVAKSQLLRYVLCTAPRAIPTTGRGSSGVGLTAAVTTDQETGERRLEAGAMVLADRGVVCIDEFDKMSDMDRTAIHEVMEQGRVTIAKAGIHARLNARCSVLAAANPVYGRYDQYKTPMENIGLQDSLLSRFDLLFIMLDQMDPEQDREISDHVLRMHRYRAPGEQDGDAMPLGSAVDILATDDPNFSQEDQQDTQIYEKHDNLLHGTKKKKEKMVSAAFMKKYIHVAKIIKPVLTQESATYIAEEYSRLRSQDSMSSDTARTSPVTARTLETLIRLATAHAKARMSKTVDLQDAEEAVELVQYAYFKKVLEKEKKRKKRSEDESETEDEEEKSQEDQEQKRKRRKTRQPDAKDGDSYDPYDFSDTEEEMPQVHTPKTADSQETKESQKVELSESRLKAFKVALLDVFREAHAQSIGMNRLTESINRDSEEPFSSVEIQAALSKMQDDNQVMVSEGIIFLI
# UniProt P51570, sequence (P51570 whole entry, looked up): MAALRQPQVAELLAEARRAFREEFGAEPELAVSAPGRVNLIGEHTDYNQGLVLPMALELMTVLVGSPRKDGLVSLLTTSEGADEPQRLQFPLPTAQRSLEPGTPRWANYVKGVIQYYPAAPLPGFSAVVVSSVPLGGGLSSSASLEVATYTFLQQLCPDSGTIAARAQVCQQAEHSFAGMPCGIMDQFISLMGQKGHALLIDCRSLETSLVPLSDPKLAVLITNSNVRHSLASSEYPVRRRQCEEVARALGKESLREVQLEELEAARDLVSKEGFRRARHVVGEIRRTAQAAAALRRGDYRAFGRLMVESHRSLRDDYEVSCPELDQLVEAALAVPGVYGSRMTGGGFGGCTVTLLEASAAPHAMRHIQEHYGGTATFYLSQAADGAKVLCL
# UniProt P09110, sequence (P09110 whole entry, looked up): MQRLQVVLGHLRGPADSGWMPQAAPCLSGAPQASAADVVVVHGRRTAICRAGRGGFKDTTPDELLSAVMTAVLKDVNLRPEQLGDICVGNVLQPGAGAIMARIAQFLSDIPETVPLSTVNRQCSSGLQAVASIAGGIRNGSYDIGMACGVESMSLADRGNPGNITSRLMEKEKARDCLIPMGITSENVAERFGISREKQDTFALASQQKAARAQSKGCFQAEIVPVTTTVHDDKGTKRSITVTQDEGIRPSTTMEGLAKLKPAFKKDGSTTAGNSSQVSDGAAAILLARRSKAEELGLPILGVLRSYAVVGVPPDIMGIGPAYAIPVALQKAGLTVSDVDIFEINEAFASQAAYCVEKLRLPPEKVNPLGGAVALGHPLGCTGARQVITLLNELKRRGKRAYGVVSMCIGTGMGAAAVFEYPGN
# UniProt O95336, sequence (O95336 whole entry, looked up): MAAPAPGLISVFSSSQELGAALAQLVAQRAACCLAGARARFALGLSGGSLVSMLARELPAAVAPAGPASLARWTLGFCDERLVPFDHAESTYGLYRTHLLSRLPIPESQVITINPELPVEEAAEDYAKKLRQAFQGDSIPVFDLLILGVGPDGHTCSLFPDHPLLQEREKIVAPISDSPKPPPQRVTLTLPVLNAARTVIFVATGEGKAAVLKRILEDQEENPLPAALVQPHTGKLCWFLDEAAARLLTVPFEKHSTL
# UniProt P08047, sequence (P08047 whole entry, looked up): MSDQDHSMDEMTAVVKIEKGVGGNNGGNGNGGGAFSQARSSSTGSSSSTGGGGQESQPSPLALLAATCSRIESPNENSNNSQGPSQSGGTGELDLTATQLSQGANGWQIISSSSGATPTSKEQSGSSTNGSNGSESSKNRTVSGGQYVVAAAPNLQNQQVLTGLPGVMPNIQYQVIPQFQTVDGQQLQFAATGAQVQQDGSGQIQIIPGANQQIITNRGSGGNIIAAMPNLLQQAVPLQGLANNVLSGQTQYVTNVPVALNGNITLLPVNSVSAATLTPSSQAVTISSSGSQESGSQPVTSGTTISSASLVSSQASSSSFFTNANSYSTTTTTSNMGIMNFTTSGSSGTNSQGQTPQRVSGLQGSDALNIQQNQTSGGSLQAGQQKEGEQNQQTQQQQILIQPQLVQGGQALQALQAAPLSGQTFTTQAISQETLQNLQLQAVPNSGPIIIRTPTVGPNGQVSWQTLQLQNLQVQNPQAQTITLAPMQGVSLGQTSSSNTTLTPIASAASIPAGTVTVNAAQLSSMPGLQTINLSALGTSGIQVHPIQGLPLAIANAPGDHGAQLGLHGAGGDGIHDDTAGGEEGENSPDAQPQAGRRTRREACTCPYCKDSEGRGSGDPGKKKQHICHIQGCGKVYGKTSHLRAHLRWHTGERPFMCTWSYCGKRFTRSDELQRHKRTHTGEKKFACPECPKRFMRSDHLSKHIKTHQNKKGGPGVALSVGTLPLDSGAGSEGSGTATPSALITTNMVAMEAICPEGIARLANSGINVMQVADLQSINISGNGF
# UniProt P10599, sequence (P10599 whole entry, looked up): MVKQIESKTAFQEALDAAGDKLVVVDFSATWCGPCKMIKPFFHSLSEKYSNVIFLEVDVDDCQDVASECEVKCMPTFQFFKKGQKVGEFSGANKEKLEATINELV
# UniProt O95983, sequence (O95983 whole entry, looked up): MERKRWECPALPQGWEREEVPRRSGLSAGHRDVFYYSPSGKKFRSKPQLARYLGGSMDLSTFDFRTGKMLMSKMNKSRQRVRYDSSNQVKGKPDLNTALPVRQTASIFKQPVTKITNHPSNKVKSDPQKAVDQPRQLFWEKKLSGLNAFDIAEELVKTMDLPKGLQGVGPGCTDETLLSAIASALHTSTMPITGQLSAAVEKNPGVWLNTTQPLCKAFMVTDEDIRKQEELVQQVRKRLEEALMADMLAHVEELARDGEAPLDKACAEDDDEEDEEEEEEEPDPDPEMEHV
# UniProt P18754, sequence (P18754 whole entry, looked up): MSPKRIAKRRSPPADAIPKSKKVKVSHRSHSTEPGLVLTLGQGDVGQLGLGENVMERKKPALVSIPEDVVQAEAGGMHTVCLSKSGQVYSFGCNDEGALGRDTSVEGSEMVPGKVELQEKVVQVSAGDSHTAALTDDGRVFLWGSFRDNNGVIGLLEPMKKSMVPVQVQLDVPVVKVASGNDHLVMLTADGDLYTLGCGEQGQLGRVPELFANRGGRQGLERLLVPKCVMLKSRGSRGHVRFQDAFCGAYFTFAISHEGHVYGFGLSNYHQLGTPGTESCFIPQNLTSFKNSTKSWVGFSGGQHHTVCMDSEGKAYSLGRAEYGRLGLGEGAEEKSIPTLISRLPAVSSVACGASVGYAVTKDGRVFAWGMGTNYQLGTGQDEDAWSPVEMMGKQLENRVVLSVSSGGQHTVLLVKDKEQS
row,Target,log2 ratio of iodoacetamide-alkyne labeling
1,UniProt P10155_C71,0.136
2,PYGB C326 (UniProt P11216),0.332
3,POLR1A C613 (UniProt O95602),0.472
4,ENO1 C357 (UniProt P06733),-0.0848
5,HNRNPA1 C175 (UniProt P09651),-0.128
6,PARP1 C429 (UniProt P09874),0.192
7,UniProt P26639_C343,0.143
8,ACSL3 C652 (UniProt O95573),-0.112
9,TXN C35 (UniProt P10599),1.14 (active)
10,RANBP2 C1296 (UniProt P49792),0.543
11,HNRNPM C114 (UniProt P52272),-0.0182
12,MCM3 C319 (UniProt P25205),-0.032
13,FASN C1992 (UniProt P49327),0.0894
14,UniProt O95071_C739,0.0375
15,UniProt P49753_C401,0.0763
16,RPL14 C42 (UniProt P50914),1.82 (active)
17,HCFC1 C1872 (UniProt P51610),1.32 (active)
18,GMPS C631 (UniProt P49915),0.369
19,LTA4H C8 (UniProt P09960),0.273

row,Target,log2 ratio of iodoacetamide-alkyne labeling
1,MBD3 C266 (UniProt O95983),0.0164
2,RPS17 C35 (UniProt P08708),-0.00485
3,ACAA1 C123 (UniProt P09110),-0.0075
4,ADD1 C68 (UniProt P35611),0.368
5,SP1 C604 (UniProt P08047),-0.0454
6,FECH C395 (UniProt P22830),0.372
7,PARP1 C128 (UniProt P09874),0.229
8,MAP1B C73 (UniProt P46821),0.173
9,GALK1 C170 (UniProt P51570),0.0992
10,FASN C1548 (UniProt P49327),-0.00359
11,RCC1 C93 (UniProt P18754),0.14
12,HNRNPM C653 (UniProt P52272),0.0149
13,GYS1 C699 (UniProt P13807),0.526
14,CCT3 C475 (UniProt P49368),0.185
15,PGLS C32 (UniProt O95336),0.724
16,IDH3A C359 (UniProt P50213),1.05 (active)
17,CAST C408 (UniProt P20810),1.01 (active)
18,GART C466 (UniProt P22102),0.199
